Results on 31 molecules are retold here after PubChem BioAssay (NCI).

Structures are written as SMILES. Compounds without any hit were thinned out: in the full panel of roughly 83,000, 20% have a hit.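 Results are percent growth after 48 hours of single-concentration exposure. 100 means growth as in untreated cells, lower positive values show inhibition; negative values down to -100 show cell death.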 Values without a mark were called inactive. The source made the active and inactive calls. Rule for the calls: active = growth percent below 10; inactive = the rest.

For the experiment, the system named is HL-60(TB) leukemia. Briefly: NCI-60 one-dose screen, 48 h (100 = growth as untreated, 0 = no growth, -100 = all killed). To be noted: 10 µM unless noted.

For the molecule `CN(C)CCCNc1nc2ccccc2c2c(=O)c3cc(F)ccc3sc12`, the growth is -43.5% (active).

On to `CCOC(=O)c1ccc(Nc2ncnc3ccc(NC(=O)c4ccccc4)cc23)cc1`, for which the growth was 69.9%.

Take `COc1ccc(/C=C(/c2ccccc2)[N+](=O)[O-])cc1`: the growth was -28.6% (active).

As to `O=C1/C(=C/c2ccccn2)CCc2ccccc21`, the growth was 56.6%.

Consider `CCN1CCCC(N2c3ccccc3Sc3ccccc32)C1` (stereo unspecified), for which the growth was 93.1%.

Regarding `C=CCNCCC#N`, the growth is 109%.

`CCOC(=O)C1(N)CCCCC1`: the growth is 110%.

As for `COc1ncnc2c(-c3ccccc3)cn(COCc3ccccc3)c12`, the growth is 53.1%.

Turning to `CC1(c2ccc(Cl)cc2)OC(=O)CC(=O)O1`, the growth is 74.7%.

Turning to `COc1ccc(/C=C/c2nc(N3CCOCC3)c3cc(F)c(F)cc3n2)cc1OC`, the growth was -2.81% (active).

As to `CC(O)c1cc[cH-]c1.[Fe+2].c1cc[cH-]c1` (stereo unspecified), the growth was 92.9%.

As to `O=c1[nH]c2cc(Cl)c(Cl)cc2n2cc3ncccc3c12`, the growth is 65.5%.

Consider `Cn1cc(-c2csc(-c3c[nH]c4ccccc34)n2)c2cnccc21`, for which the growth is -30.2% (active).

For the molecule `O=C(C(=O)c1ccc2c(c1)OCO2)c1ccc2c(c1)OCO2`, the growth is 62.3%.

For `Brc1cccc(-c2cc(-c3ccc4c(c3)OCCCO4)[nH]n2)c1`, the growth is 47.7% [25 µM].

As to `Cc1c(Cl)cc(-n2c(=O)c3ccccc3c3ccccc3c2=O)cc1Cl`, the growth was 90.8%.

As to `CCC(=O)c1ccc(Cl)s1`, the growth is 70.4%.

Consider `CCN(CC)CCOc1ccc(/C(=C(\C)c2ccc(OC)c(F)c2)c2ccc(Cl)cc2)cc1`, for which the growth was 68.6%.

On to `Nc1c(C(=O)c2ccc(Cl)s2)sc2nc3c(cc12)CCCC3`, for which the growth is 106%.

`COc1cccc(/C=N/C(=S)NC2(C)C3CCC(C3)C2(C)C)c1O` (stereo unspecified): the growth was 75.5%.

Turning to `CC1=C(NCCN2CCCC2)C(=O)c2c(OCc3ccc(C(F)(F)F)cc3)cccc2C1=O`, the growth was -20.6% (active).

Regarding `CN(C)c1nc(-c2cccs2)n2nc(-c3ccco3)cc2n1`, the growth is 95.3%.

Regarding `COC(=O)c1cc2oc(/C=N/NC(=O)c3cc4oc(-c5cccc(C(F)(F)F)c5)cc4[nH]3)cc2n1Cc1ccccc1`, the growth was 69.9%.

Consider `O=c1[nH]nc(-c2ccc(Br)cc2)cc1Cc1ccc(O)cc1`, for which the growth is 85.4%.

On to `COc1cc(C2CC(c3ccc(Nc4ccnc5cc(Cl)ccc45)cc3)=NN2c2ccc(Cl)cc2)cc(OC)c1OC` (stereo unspecified), for which the growth is 40.3%.

As for `COc1cc(C(=O)N2CCN(C(=O)c3ccco3)CC2)c(N)cc1OCc1ccccc1`, the growth is 99.8%.

Regarding `COc1ccc(C(=O)Cn2c(C(=O)c3ccc(OC)cc3)nc3ccccc32)cc1`, the growth is -50.7% (active).

Turning to `CCn1cc(C(=O)O)c(=O)c2cc(F)c(N3CCN(CC(=O)Nc4ccc(/C(C)=N/OC)cc4)CC3)cc21`, the growth was 90.9%.

Turning to `O=S(=O)(NCCNc1nccc(-c2c(-c3cccc(F)c3)nc3sccn23)n1)c1ccccc1`, the growth is 63.1%.

For the molecule `O=C(Cn1nncc1CN1C(=O)CSC1=O)Nc1ccc(F)cc1`, the growth is 100%.

Regarding `COc1cccc(CNC(=O)c2cccc(C3CC(=O)c4c(cc(OC)c(OC)c4OC)O3)c2)c1` (stereo unspecified), the growth was 43.9%.
